Compound activity as filed in PubChem BioAssay.
The list is not random: actives were taken first. Their share in the collection is about 0.85%.
B2AR arrestin – qHTS assay of beta-arrestin-biased ligands of beta2-adrenergic receptor; Beta-2 adrenergic receptor (Homo sapiens), P07550; beta-arrestin recruitment to beta2AR, cell-based reporter; Potency, µM (highest dose often 46.1 µM), for inactives: at the highest dose activation, usual class: activators; actives 0.02% (n = 330,000);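 note: potency is the fitted concentration of half-maximal effect; 0% = DMSO controls and full agonism = EC100 isoproterenol or metaproterenol; nearly all actives have a fitted effect of over 65% in size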
Target sequence (P07550 whole entry, looked up): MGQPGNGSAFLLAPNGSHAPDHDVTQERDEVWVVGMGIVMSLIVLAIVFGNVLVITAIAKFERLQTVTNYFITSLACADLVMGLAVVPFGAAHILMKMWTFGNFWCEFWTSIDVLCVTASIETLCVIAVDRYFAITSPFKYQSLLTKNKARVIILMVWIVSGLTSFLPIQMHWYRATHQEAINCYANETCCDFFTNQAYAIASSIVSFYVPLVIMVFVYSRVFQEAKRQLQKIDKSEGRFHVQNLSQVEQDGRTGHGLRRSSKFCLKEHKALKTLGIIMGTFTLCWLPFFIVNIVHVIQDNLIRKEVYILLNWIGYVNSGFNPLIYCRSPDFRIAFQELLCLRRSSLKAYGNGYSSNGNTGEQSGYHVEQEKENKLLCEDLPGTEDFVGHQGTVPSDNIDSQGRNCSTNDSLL
aGlu spleen mod – qHTS Assay for Inhibitors and Activators of Human alpha-Glucosidase From Spleen Homogenate; Lysosomal alpha-glucosidase (Homo sapiens), P10253; human spleen homogenate, 4-MU-alpha-glucoside fluorescence; Potency, µM (titrated, usually from 79.9 µM), inactives show at the highest dose activity change, negative = inhibition, actives largely listed as inhibitors; actives 0.006% (n = 240,000); AID 2112, 2009;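 note: potency is the fitted concentration of half-maximal effect; 0% = enzyme with vehicle and -100% = no enzyme basal signal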
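AC50 values come from Hill-equation fits of concentration-response data, normalized to no-enzyme and full-activity controls. Enzyme source: 1 ug human spleen homogenate; 1 mM fluorogenic 4-MU glucoside, pH 5.0 citrate buffer, 37 C, 40 min.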
GAA inhib – qHTS Assay for Inhibitors of Human alpha-Glucosidase as a Potential Chaperone Treatment of Pompe Disease. Lysosomal alpha-glucosidase (Homo sapiens), P10253. purified human GAA, 4-MU-alpha-glucoside fluorescence. Potency, µM (series often up to 76.9 µM), for inactives: top-dose activity change, negative = inhibition, most hits filed as inhibitors. actives 0.005% (n = 200,000);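 note: potency is the fitted concentration of half-maximal effect; plate controls were uninhibited enzyme wells for no effect and no-enzyme background for full effect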
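Enzyme (4 nM final) mixed with compound (up to 77 uM), then 4-MU-alpha-D-pyranoside (400 uM final) added; 20 min at room temperature, pH 5.0. Reaction stopped at pH 10, fluorescence read, AC50 derived by Hill fit.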
FBPA coupling cs – qHTS Assay for Inhibitors of Fructose-1,6-bisphosphate Aldolase from Giardia Lamblia: Coupling assay counterscreen; coupling enzyme system counterscreen, AmpLite Red fluorescence; activity change, negative = inhibition, % at 58.2 µM, hits read low; actives 0.67% (n = 290,000); AID 2472, 2010; in the data active = activity change below about -30%
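Fluorescence at 525 nm excitation and 598 nm emission measured inhibition of the coupled detection system without aldolase. Compounds (at 57.5 uM final) were preincubated 10 min at room temperature with coupling enzyme reagent before a 20 min substrate/AmpLite Red step.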
GAA glycogen – qHTS Assay for Inhibitors and Activators of Human alpha-Glucosidase Cleavage of Glycogen. recombinant GAA, glycogen substrate, Amplex Red glucose oxidase fluorescence. actives 0.38% (n = 300,000). Lysosomal alpha-glucosidase (Homo sapiens), P10253. Potency, µM (top dose mostly 76.4 µM), without a hit: at the highest dose activity change, negative = inhibition, usual class: inhibitors;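 note: potency is the fitted concentration of half-maximal effect; 0% = full enzyme reaction and -100% = no-enzyme basal signal; the screen sought inhibitors and activators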
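qHTS, 1536-well; enzyme 4 nM final; cpd up to 77 uM; substrate bovine liver glycogen 30 ug; 50 mM citrate/phosphate pH 5.0, 0.01% Tween-20; 37 C, 40 min; Amplex Red detection 45 min RT; Hill fit → AC50.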
Active calls of the source: *; u = inconclusive; x = no result given; ! = not active in a repeat; [ ] = dose if it differs, or a comment. Unless noted, calls come from the whole dose curve; as a rule, active = well fitted curve in the direction sought with a large enough effect; inconclusive = small, poorly fitted or top-dose-only effect, or another doubt; inactive = no such curve, though single readings can be large; an effect the other way counts as inactive or inconclusive. Unless noted, % is set by controls: 0 for no effect and ±100 for the full control effect.

SMILES	B2AR arrestin	aGlu spleen mod	GAA inhib	FBPA coupling cs	GAA glycogen
CCOc1ccccc1C(=O)Nc1ccc(S(=O)(=O)N(Cc2ccccc2)c2ccccc2)cc1	x	x	x	x	3%[76.3 µM]
Cc1ccccc1OCCn1cc(/C(N)=N/O)c2ccccc21	1%	-5%	-8%	-2	32µM*
Cc1cc(N2CCOCC2)nc2ccc(NC(=O)CCC(=O)N3CCCCC3)cc12	-1%	5%	u	1	5%
Cc1cc(O)ccc1N=Cc1c(C(F)(F)F)[nH][nH]c1=O	0%	3%	-11%	-22	22µM*
COc1cc(C)c(N)cc1C(C)C	0%	-1%	0%	1	14µM*
Cc1cc(NC(=O)CN2CCN(c3ccccc3O)CC2)no1	0%	-3%	-2%	1	13µM*
O=c1cc(-c2ccccc2)oc2cc(O)c(O)c(O)c12	-1%	9%	x	-45*	x
NS(=O)(=O)c1cccc2c1c([N+](=O)[O-])cc1[nH]c(=O)c(=O)[nH]c12	x	-9%	x	-35*!	x
N#CCC(=O)N/N=C/c1ccc(Cl)cc1	0%	-15%	x	1	3%
Cc1cc(C)cc(NC(=S)/C(=C(\[O-])c2ccc(Cl)s2)[n+]2cccc(C)c2)c1	0%	2%	-9%	-4	-12%
Cc1ccc(/C=N/c2sc3c(c2C#N)CCCCC3)o1	0%	4%	-3%	-10	u
O=C(O)CCCn1cc(NC(=O)c2cccc(F)c2)cn1	0%	-3%	1%	4	-13%
Cc1cc2nc3c(=O)[nH]c(=O)nc-3n(C)c2cc1C=O	x	-3%	x	-38*	x
COc1ncc2nc(-c3cccs3)c(=O)n(CCc3ccccc3)c2n1	x	-2%	x	3	x
CC(C)(C)c1ccc(O)c(N)c1	0%	-5%	-2%	-5	u
O=S1(=O)CC/C(=N\Nc2ccccc2)c2ccsc21	0%	-17%	4%	-1	25µM*
CCn1nc(C)cc1Nc1ccccc1	0%	-5%	-11%	0	14µM*
CC(C)C1NC(=O)[C@H](CCCCN)NC(=O)[C@@H](Cc2c[nH]c3ccccc23)NC(=O)[C@H](Cc2ccc(O)cc2)NC(=O)[C@H](C)N(C)C(=O)[C@H](Cc2ccccc2)NC1=O (some centres not stated)	x	-4%	x	x	x
S=C(Nc1cccc(Cl)c1)Nc1cccc2cnccc12	-1%	3%	-1%	4	-12%
O=C1CCCC2=C1C(c1ccc(O)c(O)c1)c1c(ccc3ncccc13)N2 (configuration not stated)	1%	-9%	3%	-72*	u
Cc1nnc(N/N=C/c2ccc([N+](=O)[O-])cc2)n1N	0%	-6%	u	-45*	1%
CC(=O)c1ccc2c(c1)C1C=CCC1C(c1ccncc1)N2 (configuration not stated)	0%	0%	-13%	-32*	u
C=CCNC(=O)N1CCc2nc(COc3ccccc3)c3c(c2C1)CO[C@@H](C)C3	x	1%[17.4 µM]	x	1	x
O=C(O)c1cccnc1C(=O)O	1%	-7%	x	-63*	x
CC(=O)NC1=C(N(C)C2CCS(=O)(=O)C2)C(=O)c2ccccc2C1=O (configuration not stated)	-1%	-2%	-3%	-70*	0%
SMILES	B2AR arrestin	aGlu spleen mod	GAA inhib	FBPA coupling cs	GAA glycogen
CCNC(=O)Oc1ccc[nH]c1=O	0%	1%	x	-63*	u
COc1cc2ccc3c(CCN(C)C)cc(OC)c(OC)c3c2cc1OC	0%	x	x	2	1%[76.3 µM]
COCCN=c1scc(-c2ccccc2)n1/N=C/c1c[nH]c2ccccc12	0%	2%	-8%	-5	-10%
CCCC(=Nc1ccccc1)C1=C(O)C(C(=O)OC)C(C)(C)CC1=O (configuration not stated)	0%	5%	u	-3	10%
Cc1cccc2cc(C#N)c(NCc3ccccc3)nc12	0%	1%	11%	-44*	u
COc1ccc(/C=C2/C(=O)N(c3ccccc3)N=C2C)cc1Br	0%	x	x	3	-1%
CC1=CC(C)(C)Nc2ccc(OC(=O)CN3C(=O)c4cccc5cccc(c45)C3=O)cc21	9%	-13%	-4%	-54*	-20%
O=C(N/N=C/c1ccc(O)c(O)c1)c1ccc(CSc2cccc3cccnc23)cc1	0%	-5%	-8%	-2	14µM*
Nc1ccccc1C(=O)NNc1c2ccccc2nc2ccccc12	0%	1%	x	-2	40µM*
CC[C@H](C)[C@H](NC(=O)[C@H](CCCNC(=N)N)NC(=O)[C@@H]1CCCN1C(=O)[C@H](Cc1ccccc1)NC(=O)[C@H](Cc1cnc[nH]1)NC(=O)[C@H](CCCNC(=N)N)NC(=O)[C@@H](NC(=O)[C@H](C)NC(=O)[C@H](CCC(=O)O)NC(=O)[C@H](CC(N)=O)NC(=O)[C@@H](N)CCCCN)C(C)C)C(=O)N[C@@H](Cc1c[nH]c2ccccc12)C(=O)N[C@@H](CC(C)C)C(=O)O	x	5%	x	-1	x
CC(C)[C@@H]1NC(=O)[C@H](CCCCN)NC(=O)[C@@H](Cc2c[nH]c3ccccc23)NC(=O)[C@H](Cc2ccc(O)cc2)NC(=O)[C@@H](NC(=O)[C@H](N)Cc2ccccc2)CSSC[C@@H](C(=O)N[C@@H](Cc2c[nH]c3ccccc23)C(N)=O)NC1=O	x	-9%	x	-1	x
COC(=O)CCC(=O)OC1(C)C(=O)C=C2C=C(C3CC3)N(Cc3ccco3)C=C2C1=O (configuration not stated)	0%	-2%[17.4 µM]	x	-29	1%
COc1ccc(Nc2ccc(OC)cc2)cc1	0%	-19%	x	-41*	u
COc1ccc2c(c1)SCCC2=O	4%	0%	0%	2	3%
CCCC[C@]12Cc3cc(OC)c(OC)cc3C(O1)C1=C(O2)C(=O)c2ccccc2C1=O	0%[9.22 µM]	x	x	-36*	9%[15.3 µM]
Oc1ccc(Br)cc1/C=N/Nc1ncc(-c2ccccc2)cn1	0%	1%	2%	0	5%
CN=C1C([N+](=O)[O-])=CC=C2C1=NC1(CCCCC1)N2O	-1%	1%	5%	-45*	-7%
COc1ccc(-c2cn3nc(N4CCC(C(=O)Nc5cccc(OC)c5)CC4)sc3n2)cc1	x	x	x	x	-9%[76.3 µM]
Cc1ccc(NC(=O)CN(C)C(=O)c2cccc(S(=O)(=O)NCc3ccco3)c2)cc1	0%	x	x	x	x
